Screening results from PubChem.
ELG1 DNA repair: blocks ELG1-dependent DNA repair in HEK293T cells | Potency, µM (highest dose often 46.1 µM), actives largely listed as inhibitors | HEK293T ELG1-luciferase reporter, luminescence, 16 h; DNA damage induced by 5-fluorouridine | 330,000 compounds, 2.3% hits; further: nearly all actives have a fitted effect of over 55% in size
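DMSO vehicle served as the neutral condition. Each well held 2,000 cells given 5-fluorouridine plus compound; after 16 hr at 37 °C/5% CO2, ONE-Glo was added and luciferase measured 30 min later.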
FLuc counter: firefly luciferase modulation, counter-screen for miR-21 project; P08659; purified FLuc, Km substrates, luminescence inhibition; Potency, µM (series often up to 57.5 µM), actives largely listed as inhibitors; 360,000 compounds, 6.9% hits; AID 588342; further: nearly all actives have a fitted effect of over 55% in size
Target sequence (P08659 whole entry, looked up): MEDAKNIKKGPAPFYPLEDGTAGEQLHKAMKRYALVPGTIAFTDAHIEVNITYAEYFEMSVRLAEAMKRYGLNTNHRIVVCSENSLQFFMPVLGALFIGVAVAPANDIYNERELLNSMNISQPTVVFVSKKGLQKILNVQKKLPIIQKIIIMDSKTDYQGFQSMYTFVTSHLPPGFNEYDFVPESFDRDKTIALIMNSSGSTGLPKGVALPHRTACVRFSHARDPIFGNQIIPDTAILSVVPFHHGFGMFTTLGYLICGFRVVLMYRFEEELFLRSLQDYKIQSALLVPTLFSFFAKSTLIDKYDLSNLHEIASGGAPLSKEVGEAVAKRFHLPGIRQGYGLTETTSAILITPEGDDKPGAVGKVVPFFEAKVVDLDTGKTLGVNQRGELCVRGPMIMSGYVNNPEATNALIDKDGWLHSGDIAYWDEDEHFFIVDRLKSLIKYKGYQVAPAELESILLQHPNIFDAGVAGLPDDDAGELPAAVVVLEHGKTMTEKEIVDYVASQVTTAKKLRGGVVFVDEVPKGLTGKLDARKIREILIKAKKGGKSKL
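Biochemical qHTS of compounds, final roughly 60 µM downward over six points, against 10 nM purified firefly luciferase using Km concentrations of substrates (10 uM D-luciferin, 10 uM ATP) in Tris acetate pH 7.5 buffer; luminescence output.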
SMN2 splice up: SMN2 splice variant enhancement | Potency, µM (titrated, usually from 46.1 µM), most hits filed as activators | HEK293 SMN2-luciferase splicing reporter, luminescence, 30-36 h | 210,000 compounds, 2.8% hits; further: nearly all actives have a fitted effect of over 55% in size
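HEK293 cells carry an SMN2 […]–luciferase reporter in which exon 7 inclusion puts luciferase in frame. Cells were plated 10-12 h before compound addition, then incubated 30-36 h at 37C. ONE-Glo luminescence was read; sodium butyrate at 4.5 mM final served as control.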
ELG1 genotox: inducers of genotoxicity in HEK293T ELG1-luciferase cells; HEK293T ELG1-luciferase reporter, luminescence, 16 h; Potency, µM (titrated, usually from 46 µM), usual class: activators; 330,000 compounds, 1.3% hits; further: nearly all actives have a fitted effect of over 60% in size
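Quantitative HTS format in 1536-well plates. HEK293T ELG1-luciferase reporter cells receive test compound and are incubated 16 hr at 37 °C, 5% CO2; ONE-Glo added, 30 min room temperature, then luminescence read.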
Rab9 promoter act: activators of Rab9 promoter. AID 485297. Huh7 Rab9 promoter-luciferase reporter, luminescence, 24 h. 320,000 compounds, 2.8% hits. Potency, µM (doses to about 9.22 µM), most hits filed as activators; further: nearly all actives have a fitted effect of over 60% in size
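Huh7 cells stably carrying a Rab9 promoter-luciferase reporter, 1500 cells per well in OP-MEM I with 10% FBS, treated with compound 24 hours at 37C. Luciferase activity read by luminescence after 10 minutes with Amplite reagent.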
NPC1 prom act: activates the NPC1 promoter. Huh7 NPC1 promoter luciferase reporter, 24 h. Potency, µM (top dose mostly 9.22 µM), hits mostly activators. 320,000 compounds, 2.4% hits; further: nearly all actives have a fitted effect of over 60% in size
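Quantitative HTS used a cell-based reporter: Huh7 cells stably bearing the NPC1 promoter upstream of luciferase were treated with compounds for 24 h, and promoter activation was read as luminescence.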
A number is an active result; n = inactive; u = inconclusive; x = not tested or not shown; [ ] = remark or other dose. Sampled rows, rich in hits. Any-hit rate of the full collection: about 9.4%. The call rests on the fitted dose curve; in most records, active means well fitted curve in the direction sought with a large enough effect; inconclusive means small, poorly fitted or top-dose-only effect, or another doubt; inactive means no such curve, though single readings can be large; an effect the other way counts as inactive or inconclusive.

SMILES	ELG1 DNA repair	FLuc counter	SMN2 splice up	ELG1 genotox	Rab9 promoter act	NPC1 prom act
O=C(Nc1ccc2sccc2c1)c1ccc(Cl)s1	u	0.67µM	7.1µM	1.5µM	1µM	1.4µM
Cn1c(NC(=O)c2ccccc2NC(=O)C(C)(C)C)nc2ccccc21	u	27µM	n	n	n	n
CC(=O)Nc1ccc(Nc2nc(-c3sc(NC(C)=O)nc3C)cs2)cc1	23.1µM	u	x	n	n	n
CC(C)(C)c1ccc(C(=O)NCCC(=O)N2CCCC2)cc1	u	9.5µM	x	21µM	4µM	2.2µM
O=C(N/N=C/c1cccc([N+](=O)[O-])c1)c1ccc(CN2CCOCC2)cc1	n	u	n[1.84 µM]	n	n	n
Cc1ncc(CN2CCC(C(=O)Nc3ccc(-n4cccn4)cc3)CC2)s1	n	n	x	n	n	n
C=C(C)C(=O)Nc1cccc(C2=NOC3(C2)C[C@@H](C(N)=O)N(C(=O)C(=C)C)C3)c1 (some centres not stated)	n	n	x	n	n	n
Cc1cccc(NC(=O)Cn2c(=O)n(Cc3ccc4c(c3)OCO4)c(=O)c3ccccc32)c1	x	n	n	x	x	x
CCOC(=O)N/N=C/c1cn(CCCOc2ccc(C)cc2)c2ccccc12	n	n	n	n	u	1.78µM
COc1ccc(/C=N/Nc2nonc2N)c(OC)c1	n	u	n	n	n	n
Cc1ccc(C(=O)N/C(=C\c2cn(-c3ccccc3)nc2-c2ccccc2)C(=O)N2CCOCC2)cc1	n	n	n	n	n	n
O=C(Nc1cccc2ccccc12)c1cn(-c2ccccc2)nc1-c1cccs1	n	u	n	n	n	n
O=C(c1cc(-c2ccc(O)cc2)on1)N1CCCC1	u	6.01µM	x	4.61µM	0.398µM	0.447µM
Cc1nc2ccc3nc(NC(=O)c4ccc5c(c4)OCCO5)sc3c2s1	u	u	n	n	n	n
O=C(Nc1ccc(-n2cnnn2)cc1)c1cn2ccccc2n1	n	u	x	u	1.6µM	1.6µM
CCC(=O)NCCc1nc2cc(NC(=O)c3ccc(Cl)cc3)ccc2n1C	u	11µM	x	u	0.63µM	1.8µM
COc1ccc(S(=O)(=O)N2CCOCC2)cc1NC(=O)COC(=O)c1[nH]c(C)c(C(C)=O)c1C	u	x	x	n	x	x
O=C(N/N=C/c1ccccn1)c1cc(C2CC2)[nH]n1	u	19µM	u	18µM	1.6µM	u
Cc1ccc2c(C)c(C(=O)N3CCN(Cc4ccc5c(c4)OCO5)CC3)oc2c1C	u	24µM	x	n	u	u
N#Cc1ccc(CN2CCCC3(CCN(C(=O)c4cnccn4)CC3)C2)cc1	x	x	n	x	x	x
Cc1nn(-c2ccccc2)c(Cl)c1/C=N/Nc1nc2ccccc2n1C	u	2.4µM	11µM	n	u	3.5µM
COc1cccc(CNC(=O)CN(c2cc(C)cc(C)c2)S(=O)(=O)c2c(C)noc2C)c1	n	n	n	n	3.5µM	n
O=C(c1ccc(Cl)c(S(=O)(=O)N2CCCCC2)c1)N1CCN(c2ccccc2)CC1	u	n	x	n	n	n
COc1ccc(NC(=O)c2nnn(CC(=O)Nc3ccc4c(c3)OCO4)c2N)cc1OC	n	n	x	n[9.26 µM]	n	n
COC(=O)c1sc2cccc(F)c2c1S(=O)(=O)NCc1ccc(F)cc1	x	n	x	x	x	x
SMILES	ELG1 DNA repair	FLuc counter	SMN2 splice up	ELG1 genotox	Rab9 promoter act	NPC1 prom act
COc1ccccc1/C=C/C=C1\Oc2c(ccc(O)c2CN2CCN(CCO)CC2)C1=O	n	3.8µM	n	n	n	n
Cc1ccc(SCC(=O)Nc2ccccc2C(=O)O)cc1	u	8.5µM	u	n	u	u
O=C(C1CC1)N1CCN(c2nc3ccccc3s2)CC1	u	21µM	u	u	2.2µM	2.8µM
Cc1ccc(NC(=O)C2CCC(CNS(=O)(=O)c3csc(C(N)=O)c3)CC2)cc1Cl (configuration not stated)	x	n	x	x	x	x
COc1ccc(CCn2c(C)c(C(C)=O)c3cc(OC(=O)c4ccco4)ccc32)cc1OC	u	n	n	n	n	n
Cc1nc(NC(=O)Nc2ccc(Cl)cc2)sc1C	u	u	u	n	3.2µM	n
COc1ccc(NC(=O)CN(Cc2ccccc2)S(=O)(=O)c2ccc(C)cc2)cc1Cl	x	n	n	x	x	x
CCCOc1ccc(-c2nnc(-c3cccs3)o2)cc1	u	0.675µM	4.47µM	u	0.562µM	0.708µM
COc1ccc(COc2cc(-c3cccc(OC)c3)nc3ccc(NC(=O)c4ccc(OC)cc4)cc23)cc1	4.11µM	n	n	n	n	n
COc1ccc(/C=N/NC(=O)CN2CCCC2)cc1	n	n	x	n	n	n
CCN(CC)c1nc(OCCNC(=O)Nc2ccccc2)nc(N(CC)CC)n1	18µM	n	n	n	n	n
CCc1ccc2oc(C(=O)N(Cc3ccc(N(C)C)cc3)Cc3ccco3)c(C)c2c1	x	n	n	x	x	x
CC1(C)CC(=O)c2cc(-c3nc(-c4ccc(Cl)cc4)cs3)c(=O)n(-c3cccc(F)c3)c2C1	x	n	n	x	x	x
CCCCNC(=O)CSc1nnc(C)c2c(C)n(-c3ccccc3)nc12	x	n	x	x	x	x
CC1CCCN(C(=O)COc2ccc3c(c2)OCO3)C1 (configuration not stated)	n	n	x	u	u	u
COc1ccc(NC2=CC(=O)N(C)C2=O)cc1	u	u	11.2µM	u	u	u
CCC(=O)Nc1cccc(NC(=S)NC(=O)c2ccc(Cl)cc2)c1	u	n	u	n	3.5µM	u
CC(C)Cc1cc(C(=O)Nc2cccc(O)c2)no1	u	0.67µM	x	u	u	u
COc1ccc(C(=O)/C=C(\C)Nc2ccc3c(c2)OCO3)cc1	u	4.8µM	u	u	2.2µM	3.2µM
CCCC(=O)Nc1ccc2c(c1)nc(CCNC(=O)c1ccccc1)n2C	n	n	n	n	n	n
COC(=O)c1ccc(NC(c2ccc(Cl)cc2)P(=O)(OC)OC)cc1 (configuration not stated)	u	26.9µM	n	n	n	n
CC(C)(C)C(=O)Nc1ccccc1C(=O)Nc1ccccn1	n	n	n	n	n	n
CC(C)(C)C(=O)OCc1nc(-c2ccc(F)cc2)cs1	u	1.35µM	x	n	2.51µM	u
COc1ccc(OC)c(-c2csc(NC(=O)c3ccccc3F)n2)c1	n	15µM	x	n	n	n
Clc1ccc(-c2noc(CN3CCOCC3)n2)cc1	u	u	x	u	3.16µM	2µM
COC(=O)c1sccc1N/N=C/c1ccc(OC)c(OC)c1OC	u	15.1µM	14.1µM	u	u	u
COc1ccccc1C(=O)Nc1nc(-c2ccc(S(=O)(=O)N3CCOCC3)cc2)cs1	5.17µM	n	n	n	n	n
O=C(c1cc(-c2ccc(Cl)cc2)nc2ccccc12)N1CCOCC1	n	19µM	x	n	n	n
CCOc1ccc(-n2cc(-c3ccccc3)c3c(NCCc4ccccc4)ncnc32)cc1	x	n	x	x	x	x
CCOC(=O)c1c(Oc2ccc(C(C)=O)cc2)nnc(-c2ccccc2)c1-c1ccccc1	x	n	u	x	x	x
